Pf Dd2 growth = inhibitors of Plasmodium falciparum Dd2 growth. P. falciparum Dd2 growth, SYBR Green, 72 h. Potency, µM (titrated, usually from 28.9 µM), actives largely listed as inhibitors. 4.3% of 120,000 active. AID 1347417; active means well fitted inhibition curve with a large enough effect; further: nearly all actives have a fitted effect of over 65% in size
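Readout: SYBR Green fluorescence, 485 nm excitation, 535 nm emission, after ~16 h lysis at 37C. Before that, Dd2-infected red cells (2.5% hematocrit) grew 72 h with compound, 29 uM top final concentration.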
Of the large screens only hits and unclear results are named; the others gave an inactive call. The entries come from a sample that favours hits as a whole.

NS(=O)(=O)c1ccc(CCNc2nc3c(-c4cccc(F)c4)nnn3c3ccc(Cl)cc23)cc1	Pf Dd2 growth 11.2µM
O=C(CN1C(=O)COc2ccc(C(=O)COc3ccc(F)cc3)cc21)NCC1CCCO1 (stereo unspecified)	none
Cc1ccc(-n2ncc(C(=O)Nc3ccc4c(c3)OCO4)c2C2CCN(C(=O)OC(C)(C)C)CC2)cc1	none
CC(=O)N1CCC2(CC1)CN(C(=O)N(C)C)Cc1ccccc1O2	none
COc1cccc(CN(C)Cc2ccc(F)cc2)c1	none
CC(C)CCN1CCC(N2CCN(S(=O)(=O)c3cc(F)cc(F)c3)CC2)C1=O (stereo unspecified)	none
CCCNC(=O)N1C[C@@H](Oc2cccnc2)C[C@@H]1C(=O)NC	none
O=C(Nc1ncc(-c2cccc(F)c2)c2c1OCC2)c1ccc(F)c(Cl)c1	none
COc1cccc(CN2CCc3c(cc(C(=O)Nc4cc(OC)cc(OC)c4)n3C)C2)c1	Pf Dd2 growth 8.91µM
Cc1ccsc1C(=O)NC1CCN(c2cc(-c3ccc(F)cc3)[nH]n2)C1 (stereo unspecified)	none
Cc1nn(-c2ccccn2)c(C)c1[C@@H]1C=C[C@@H](NC(=O)CCC(=O)O)C1	none
CC(=O)Nc1ccccc1-c1c(C)nn2c1N(Cc1ccccc1)CCC2	none
COc1ccc(CCC(=O)Nc2ccc(-c3nnc4n3CCCC4)cc2)cc1	none
COc1ccc(CNC(=O)N2CCC(CCOc3ccccc3OC)C2)cc1 (stereo unspecified)	none
COCCC(=O)N[C@H]1CC[C@]2(C)CC[C@@H]([C@H](C)C(=O)NC(C)(C)C)[C@H](O)[C@H]2[C@@H]1C	none
COc1ccccc1-c1cc(C(=O)N2CCCC2)nn2cccc12	none
C[C@@H]1CN(C(=O)c2cccnc2SCCc2ccccc2)CC[C@]1(C)O	none
O=C(c1cn(C2CNC2)nn1)N1CCOCC1	none
CCc1nc2c(c(-c3ccc(Cl)cc3)n1)CCN(Cc1ccc(C(F)(F)F)cc1)CC2	none
CN(C)C(=O)c1ccc(OC2CCN(C(=O)c3ccc(C(F)(F)F)cc3)CC2)nc1	none
COc1ccccc1CNC(=O)c1noc(-c2ccc3c(c2)OCO3)n1	none
Cc1cc(C(=O)N2CCCC3(CCNCC3)CC2)c2cnn(C(C)C)c2n1	none
Cc1ccc(NC(=O)N2CCc3c(C(=O)NCCc4ccccn4)cccc32)cc1	none
CC(=O)c1cc(CN(CCc2ccccc2)CC2CCCN(C)C2)cs1 (stereo unspecified)	Pf Dd2 growth 13µM
Cc1nc(-c2ccccc2)sc1-c1ccc(SCC(=O)NCc2ccc(Cl)cc2)nn1	none
CCOCCOC1CCN(C(=O)c2cc3ccccc3[nH]2)CC1	none
COc1cccc(-c2cc3c(=O)n(CCNC(=O)c4ccccc4F)ccn3n2)c1	Pf Dd2 growth 13µM
CC(C)C(=O)NCC1Cn2cccc2C(=O)N1Cc1ccccc1 (stereo unspecified)	none
O=C(NCc1ccccc1)C1Cn2cccc2C(=O)N1Cc1cccnc1 (stereo unspecified)	none
Cc1cc(N2CCC(c3nccn3Cc3ccccn3)CC2)nc2ccccc12	none
O=c1oc2c3c(ccc2c2ccccc12)OCN(Cc1cccc(Cl)c1)C3	Pf Dd2 growth 10µM
CNC(=O)[C@@H]1CN(C(=O)CCc2ccccc2)C[C@H]1COC	none
CCCSC1=NC2(CCN(C(=O)NC3CCCCC3)CC2)N=C1c1ccccc1	none
CCOC(=O)C1CCN(C(=O)c2cc3c(n2C)CCN(Cc2ccccc2)C3)CC1	Pf Dd2 growth 1.58µM
Cc1nccn1C1(C(=O)O)CCN(Cc2ccccc2F)CC1	none
COc1ccc([S+](=O)([O-])c2nnn3c2nc(NCc2ccncc2)c2ccccc23)cc1	none
CN1C[C@H](NC(=O)c2ccc3c(c2)OCO3)CCC[C@@H](C(=O)NCc2cc(F)cc(F)c2)CC1=O	none
CCCCCOC(=O)c1ccc(Nc2nc(C(=O)OCC)nc3ccccc23)cc1	none
COc1ccc(-c2cc(-c3c(C)noc3C)c3cncn3c2)cc1OC	Pf Dd2 growth 7.1µM
CCCCN1C(=O)C(CC(=O)NC2CCCC2)Sc2ncccc21 (stereo unspecified)	none
COc1ccc2nc(C[C@@H]3C[C@@H](C(C)C)[C@H](CN4C(=O)C(C)=C(C)C4=O)C=C3C)[nH]c2c1	none
O=C(NCCNc1cccnc1)C1CCC(=O)N(C2CC2)C1 (stereo unspecified)	none
CN(Cc1cccc(-n2cccn2)c1)Cc1nc(-c2cccs2)no1	none
O=C1CO[C@H](c2ccc(NC(=O)C3CCOCC3)cc2)[C@@H](CO)N1	none
COc1cccc(N2CC(NC(=O)C3CCCC3)CC2=O)c1 (stereo unspecified)	none
O=C(NCc1ccncc1)c1ccc2c(c1)OCCN(c1cccc(OC(F)(F)F)c1)C2	none
O=c1c2c(n(Cc3cccnc3)n1-c1ccccc1)CN(CC1CCOCC1)CC2	none
c1cncc(O[C@H]2COCCN(C3CCC3)C2)c1	none
O=c1c2c(CO)c(-c3ccccc3)nn2ccn1Cc1ccc(Br)cc1	none
CCc1noc(-c2cn(C3CCN(C(=O)c4ccc(OC)cc4)C3)nn2)n1 (stereo unspecified)	none
CC(C)c1ccc(-c2noc(SCC(=O)N3CCCCC3C)n2)cc1 (stereo unspecified)	Pf Dd2 growth 2.2µM
COCc1nc(C2CC(NC(=O)C(=O)c3ccco3)C2)cc(=O)[nH]1 (stereo unspecified)	none
Cc1cc(=O)n(CC(=O)Nc2ccc(F)c(Cl)c2)c(N(C)Cc2ccccc2)n1	none
O=C(NCc1nnc2ccc(-c3ccccc3)nn12)c1ccccc1OC(F)(F)F	none
O=c1n(-c2cccc(Cl)c2)nc2n1CCN([S+](=O)([O-])c1cccc(C(F)(F)F)c1)C2	none
COCCCNC(=O)Cn1cnc2sc(C)c(S(=O)(=O)N3CCN(c4ccccc4OC)CC3)c2c1=O	none
O=C(CSc1nc2cc(C(=O)NC3CCCC3)ccc2c(=O)n1CC1CCCO1)c1ccc(F)cc1 (stereo unspecified)	none
COCCNC(=O)[C@@H]1Cc2cn(Cc3cccnc3)c3cccc(c23)[C@H](CC(C)C)N1	Pf Dd2 growth 11µM
Cn1cc(CN2CCCC23CCN(c2ccc(C(F)(F)F)cn2)CC3)cc1C#N	Pf Dd2 growth 5.01µM
Cc1ccccc1C(=O)Nc1ccnn1C1CCN(C(=O)C2(C(N)=O)CC2)CC1	none
CN1C[C@H](O)C[C@H]1c1nnc2n1CCN(Cc1ccc(F)cc1F)C2	none
Cn1nnnc1C1CCCN(C(=O)Cc2ccccc2)C1 (stereo unspecified)	none
CC(C)CC1=NC2(CCN(C(=O)c3cccc(N(C)C)c3)CC2)C(=O)N1	none
CC(C)CNC(=O)CN1CN(c2ccccc2)C2(CCN(C(=O)NC3CCCCC3)CC2)C1=O	Pf Dd2 growth 1.6µM
COc1ccc(C(=O)NC2CCCN(c3cc(-c4ccc(F)cc4)[nH]n3)C2)cc1F (stereo unspecified)	none
Cc1ccc2c(C(=O)NCc3ccccc3Cl)cc(NC(=O)C(C)C)cc2n1	none
CCC(=O)N(CCC(c1ccccc1)c1ccc2c(c1)OCO2)Cc1ccc(OC(C)C)cc1 (stereo unspecified)	none
COc1ccc(CN2CC[C@H]3COC(=O)N3c3ccccc3C2)cc1	none
O=C(NCCc1ccccc1)C1Cn2cccc2C(=O)N1Cc1ccccc1 (stereo unspecified)	none
COc1ccc(CNC(=O)C2CCN(Cc3nc(-c4ccc(Cl)cc4)oc3C)CC2)cc1	none
CN1CC(=O)N(c2ccccc2)Cc2c(NCCc3ccc(Cl)cc3)ncnc21	none
N#Cc1ccc(CN2CCCCCCNC(=O)CC2c2ccccc2)cc1 (stereo unspecified)	none
